In PubChem BioAssay (EPA / NIEHS):
The source made the active and inactive calls. Rule for the calls: active = hit-call score of the fitted dose curve at least 0.9, where 1 is the maximum; inactive = score below 0.9.

What was measured:
[1] = ATG_CRE_CIS: Attagene CIS-FACTORIAL HepG2 Assay for human cAMP Responsive Element (CRE) binding protein 3 (AID 2282926); settings: HepG2 CRE cis-reporter, Attagene multiplexed mRNA; actives raise or lower the signal
In short: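 Cells carrying cis-regulated reporter constructs respond through their own endogenous factors. After 24 h treatment, RNA is reverse-transcribed, amplified, labelled and sized by capillary electrophoresis; up- and down-regulation are both scored against vehicle.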

[2] = molecular target: CCAAT/enhancer-binding protein beta (Homo sapiens) (UniProt P17676); experiment: ATG_C_EBP_CIS: Attagene CIS-FACTORIAL HepG2 Assay for human CCAAT/Enhancer Binding Protein (C/EBP) beta (AID 2282927); settings: HepG2 Attagene cis-factorial transcription factor reporter; actives raise or lower the signal
In short: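 Endogenous transcription factor activity in human liver HepG2 cells is inferred from induction of a CEBPB-linked reporter mRNA. Exposure lasts 24 h; activity is fitted in both directions relative to DMSO.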

[3] = ATG_CMV_CIS: Attagene CIS-FACTORIAL HepG2 Assay for human CMV (Internal Marker) (AID 2282928); settings: HepG2 CMV promoter reporter, transcription factor profiling; actives raise or lower the signal;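 note: endpoint acts as a background internal control marker rather than a target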
In short: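 Reporter transcripts from transfected HepG2 cells are isolated after 24 h of chemical dosing, reverse-transcribed and amplified. Fragments labeled with 6-FAM are cut with HpaI and quantified by capillary electrophoresis; DMSO defines baseline.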

[4] = ATG_DR4_LXR_CIS: Attagene CIS-FACTORIAL HepG2 Assay for human Liver X Receptor (LXR), DR4 submotif (AID 2282929); settings: HepG2 Attagene DR4 cis-reporter, mRNA transcription; actives raise or lower the signal
In short: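 HepG2 cells transiently transfected with cis-promoter-driven multiplexed reporter units (DR4 element) were dosed for 24 h. Reporter mRNA was quantified by RT-PCR, fluorescent primer extension, HpaI digestion and capillary electrophoresis; bidirectional fitting versus DMSO baseline.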

[5] = molecular target: Aryl hydrocarbon receptor (Homo sapiens) (UniProt P35869); experiment: ATG_Ahr_CIS: Attagene CIS-FACTORIAL HepG2 Assay for human Aryl Hydrocarbon Receptor (Ahr) (AID 2282930); settings: HepG2 AhR cis-factorial reporter transcription; actives raise or lower the signal
In short: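 Transient MRTU transfection of HepG2 → 24 h compound exposure → total RNA, oligo(dT) RT → PCR, 6-FAM extension, HpaI cut → CE fluorescence. DMSO = baseline; bidirectional curve fit.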

[6] = ATG_AP_1_CIS: Attagene CIS-FACTORIAL HepG2 Assay for human Activator Protein 1 (AP-1) (AID 2282931); settings: HepG2 Attagene cis-factorial AP-1 reporter mRNA; actives raise or lower the signal
In short: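 HepG2 cells transiently transfected with cis-element-driven multiplex reporter units; 24 h compound exposure. Reporter mRNA quantified by RT-PCR, FAM-labelled fragments resolved by capillary electrophoresis; bidirectional fit versus DMSO baseline.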

[7] = ATG_AP_2_CIS: Attagene CIS-FACTORIAL HepG2 Assay for human Activator Protein 2 (AP-2) (AID 2282932); settings: HepG2 AP-2 cis-reporter, Attagene transcription factor profiling; actives raise or lower the signal
In short: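 Transiently transfected HepG2 cells are exposed to chemical for 24 h. Reporter transcripts are then measured as fluorescence following RT-PCR and capillary separation, and gain- or loss-of-signal is fitted relative to DMSO.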

[8] = ATG_BRE_CIS: Attagene CIS-FACTORIAL HepG2 Assay for human Bone Morphogenetic Protein (BMP) Response Element (BRE) (AID 2282933); settings: HepG2 BMP response element reporter, Attagene transcription factor profiling; actives raise or lower the signal
In short: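 Endogenous transcription factor activity at a BMP response element was monitored in transfected HepG2 cells 24 h after dosing. Fluorescent RT-PCR products were resolved by capillary electrophoresis, and activity was fitted in both directions versus DMSO.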

[9] = molecular target: Transcription factor E2F1 (Homo sapiens) (UniProt Q01094); experiment: ATG_E2F_CIS: Attagene CIS-FACTORIAL HepG2 Assay for human E2F Transcription Factor 1 (AID 2282935); settings: HepG2 Attagene cis-reporter, E2F reporter RNA transcripts; actives raise or lower the signal
In short: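 Fluorescent RT-PCR products, digested with HpaI for 2 h at 37 C, are separated by capillary electrophoresis. Source RNA comes from transfected HepG2 cultures treated for 24 h.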

[10] = ATG_E_Box_CIS: Attagene CIS-FACTORIAL HepG2 Assay for human Enhancer Box (E-box) (AID 2282936); settings: HepG2 E-box cis-reporter transcription, actives raise or lower the signal
In short: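 Fluorescent reporter fragments separated by capillary electrophoresis gave the signal; mRNA came from HepG2 cells transfected with cis-element reporters and treated 24 h. Curves fitted bidirectionally relative to DMSO controls.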

[11] = ATG_M_61_CIS: Attagene CIS-FACTORIAL HepG2 Assay for M61 Transcription Factor (Internal Marker) (AID 2282937); settings: HepG2 Attagene CIS-FACTORIAL M61 internal marker reporter; actives raise or lower the signal
In short: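 HepG2 cells transiently transfected with cis-element-driven multiple reporter transcription units, dosed for 24 h. Reporter mRNA measured by RT-PCR, 6-FAM primer-extension labelling, HpaI digestion and capillary electrophoresis; bidirectional fit versus DMSO baseline.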

[12] = ATG_EGR_CIS: Attagene CIS-FACTORIAL HepG2 Assay for human Early Growth Response 1 (EGR1) (AID 2282938); settings: HepG2 Attagene CIS-FACTORIAL EGR reporter mRNA; actives raise or lower the signal
In short: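 HepG2 cells transiently transfected with cis-promoter-driven multiplexed reporter transcription units; reporter mRNA measured 24 h after compound dosing by RT-PCR, 6-FAM primer extension, HpaI digestion and capillary electrophoresis. Bidirectional fit versus DMSO baseline.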

[13] = ATG_M_19_CIS: Attagene CIS-FACTORIAL HepG2 Assay for M19 Transcription Factor (Internal Marker) (AID 2282939); settings: HepG2 Attagene CIS-FACTORIAL M19 internal marker reporter; actives raise or lower the signal
In short: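 Background-control endpoint from a multiplexed HepG2 reporter panel. Cells carrying cis-regulated reporter constructs are treated 24 h, then reporter transcripts are amplified, fluorescently labelled and sized by capillary electrophoresis. DMSO defines baseline.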

[14] = ATG_ERE_CIS: Attagene CIS-FACTORIAL HepG2 Assay for Estrogen Response Element (ERE) (AID 2282940); settings: HepG2 ERE cis-reporter, Attagene RNA transcript; actives raise or lower the signal
In short: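 Cells used were human hepatoma HepG2, transfected with multiple reporter transcription units under cis-regulatory promoters. Reporter mRNA, read 24 h post-dosing via fluorescent RT-PCR products on capillary electrophoresis, was fitted bidirectionally relative to DMSO.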

[15] = ATG_Ets_CIS: Attagene CIS-FACTORIAL HepG2 Assay for human Erythroblast Transformation Specific (ETS) (AID 2282941); settings: HepG2 ETS cis-reporter transcription, actives raise or lower the signal
In short: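 Bidirectional fit versus DMSO of reporter mRNA signal, detected by RT-PCR and capillary electrophoresis in HepG2 cells transiently transfected with cis-element reporters and dosed 24 h.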

[16] = molecular target: Hepatocyte nuclear factor 3-beta (Homo sapiens) (UniProt Q9Y261); experiment: ATG_FoxA2_CIS: Attagene CIS-FACTORIAL HepG2 Assay for human Forkhead box A2 (FOXA2) (AID 2282942); settings: HepG2 cis-reporter transcription factor activity, 24 h; actives raise or lower the signal
In short: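 HepG2 cells transiently transfected with multiple cis-regulated reporter transcription units, dosed for 24 h. Reporter mRNA measured by RT-PCR, 6-FAM labelling, HpaI digestion and capillary electrophoresis; bidirectional fitting against DMSO baseline.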

[17] = ATG_FoxO_CIS: Attagene CIS-FACTORIAL HepG2 Assay for human Forkhead box O (FoxO) (AID 2282943); settings: HepG2 Attagene cis-reporter, FoxO element, mRNA; actives raise or lower the signal
In short: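 HepG2, transient MRTU transfection (cis element, endogenous TFs). Dose 24 h. TriZol RNA → oligo(dT) RT → PCR → 6-FAM primer extension → HpaI cut → CE. Gain/loss vs DMSO.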

[18] = ATG_GATA_CIS: Attagene CIS-FACTORIAL HepG2 Assay for human GATA Binding Protein (AID 2282944); settings: HepG2 GATA cis-element reporter, Attagene multiplex mRNA; actives raise or lower the signal
In short: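 Endogenous transcription factor activity was captured through cis-promoter-driven reporters in transfected HepG2 cells. After 24 h exposure, reporter transcripts were quantified by RT-PCR with fluorescent capillary electrophoresis, and responses fitted both directions against DMSO.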

[19] = ATG_GLI_CIS: Attagene CIS-FACTORIAL HepG2 Assay for human Zinc Finger Protein GLI1 (AID 2282945); settings: HepG2, Attagene cis-factorial reporter mRNA, GLI element; actives raise or lower the signal
In short: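 Bidirectional curve fits relative to DMSO, using reporter mRNA levels from RT-PCR plus capillary electrophoresis. Cells were HepG2 transiently carrying cis-regulated reporter constructs, harvested 24 h after dosing.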

Measured: outcome

CCAAT/enhancer-binding protein beta (Homo sapiens), sequence (P17676 whole entry, looked up): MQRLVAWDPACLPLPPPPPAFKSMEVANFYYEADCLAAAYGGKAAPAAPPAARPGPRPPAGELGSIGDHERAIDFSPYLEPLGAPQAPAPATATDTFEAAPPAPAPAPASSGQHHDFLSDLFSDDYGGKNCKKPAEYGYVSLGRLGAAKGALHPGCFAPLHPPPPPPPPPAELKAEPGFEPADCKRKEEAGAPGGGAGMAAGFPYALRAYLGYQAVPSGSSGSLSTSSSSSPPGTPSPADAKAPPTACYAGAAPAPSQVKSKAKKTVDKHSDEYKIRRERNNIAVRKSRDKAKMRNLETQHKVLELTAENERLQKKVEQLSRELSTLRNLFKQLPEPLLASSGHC
Transcription factor E2F1 (Homo sapiens), sequence (Q01094 whole entry, looked up): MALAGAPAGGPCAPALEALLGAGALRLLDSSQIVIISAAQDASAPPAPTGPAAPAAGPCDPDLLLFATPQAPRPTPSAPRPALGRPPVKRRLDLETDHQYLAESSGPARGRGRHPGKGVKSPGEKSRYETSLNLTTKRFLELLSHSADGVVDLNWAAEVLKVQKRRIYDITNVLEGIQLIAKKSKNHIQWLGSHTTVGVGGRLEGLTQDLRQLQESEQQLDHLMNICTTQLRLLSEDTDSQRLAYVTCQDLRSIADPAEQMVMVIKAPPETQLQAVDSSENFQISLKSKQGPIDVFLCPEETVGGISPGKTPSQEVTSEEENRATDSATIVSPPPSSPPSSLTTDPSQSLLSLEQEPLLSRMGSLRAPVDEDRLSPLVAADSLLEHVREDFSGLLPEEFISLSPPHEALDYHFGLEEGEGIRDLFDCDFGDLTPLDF
Hepatocyte nuclear factor 3-beta (Homo sapiens), sequence (Q9Y261 whole entry, looked up): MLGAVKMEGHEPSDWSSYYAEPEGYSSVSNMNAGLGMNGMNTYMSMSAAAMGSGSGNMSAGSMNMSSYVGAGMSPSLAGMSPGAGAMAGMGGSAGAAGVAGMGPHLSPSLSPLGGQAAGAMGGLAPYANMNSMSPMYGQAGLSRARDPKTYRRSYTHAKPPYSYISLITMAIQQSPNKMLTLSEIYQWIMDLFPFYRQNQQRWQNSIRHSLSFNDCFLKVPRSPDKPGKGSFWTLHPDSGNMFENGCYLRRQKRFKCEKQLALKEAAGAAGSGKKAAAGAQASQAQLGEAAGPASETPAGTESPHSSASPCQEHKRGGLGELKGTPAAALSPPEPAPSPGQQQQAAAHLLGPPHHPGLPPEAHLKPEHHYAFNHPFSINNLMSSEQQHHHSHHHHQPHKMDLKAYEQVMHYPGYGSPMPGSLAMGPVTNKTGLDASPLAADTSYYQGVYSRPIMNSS
Aryl hydrocarbon receptor (Homo sapiens), sequence (P35869 whole entry, looked up): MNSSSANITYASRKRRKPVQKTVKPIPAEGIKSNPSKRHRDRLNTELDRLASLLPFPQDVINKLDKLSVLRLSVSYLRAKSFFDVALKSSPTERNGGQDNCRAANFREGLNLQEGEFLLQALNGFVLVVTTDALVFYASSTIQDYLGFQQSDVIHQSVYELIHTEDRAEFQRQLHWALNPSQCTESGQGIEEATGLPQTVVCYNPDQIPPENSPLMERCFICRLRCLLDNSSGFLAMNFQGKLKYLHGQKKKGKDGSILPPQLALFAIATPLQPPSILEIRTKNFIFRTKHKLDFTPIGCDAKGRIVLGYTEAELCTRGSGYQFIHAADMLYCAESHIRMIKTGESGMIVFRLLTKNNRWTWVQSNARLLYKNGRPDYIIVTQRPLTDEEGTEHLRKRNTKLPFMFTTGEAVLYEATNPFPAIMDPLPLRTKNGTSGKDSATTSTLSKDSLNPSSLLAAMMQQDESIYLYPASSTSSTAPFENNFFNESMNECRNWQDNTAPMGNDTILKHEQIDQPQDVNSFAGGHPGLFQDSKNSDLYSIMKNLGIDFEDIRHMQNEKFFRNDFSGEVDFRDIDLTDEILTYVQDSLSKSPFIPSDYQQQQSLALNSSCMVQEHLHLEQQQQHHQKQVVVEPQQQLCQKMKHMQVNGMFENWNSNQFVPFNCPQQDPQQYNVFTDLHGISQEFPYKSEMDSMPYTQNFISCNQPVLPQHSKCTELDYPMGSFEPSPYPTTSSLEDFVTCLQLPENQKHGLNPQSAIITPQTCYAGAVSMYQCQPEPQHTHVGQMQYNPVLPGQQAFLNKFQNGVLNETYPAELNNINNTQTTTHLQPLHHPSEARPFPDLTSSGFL

COC(=O)c1ccc(C)cc1
inactive: all assays above

CCC(C(=O)NC(N)=O)c1ccccc1 (configuration not stated)
inactive: all assays above

Nc1cccc(S(=O)(=O)c2cccc(N)c2)c1
inactive: all assays above
